# Laboratory results as given in PubChem BioAssay (EPA / NIEHS).
# Records with an inconclusive call do not appear. Where a structure was tested more than once in an assay, its records may differ in their call. The source made the active and inactive calls. The calls were made as follows, unless noted: active = hit-call score of the fitted dose curve at least 0.9, where 1 is the maximum; inconclusive = response in the unintended direction; inactive = score below 0.9.
# How the values were obtained:
# [1] = system: Sodium/Iodide Symporter (NIS), SLC5A5 (gene 6528); test: CPHEA_Stoker_NIS_Inhibition_RAIU: CPHEA's Radioactive Iodide Uptake (RAIU) Assay for Sodium/Iodide Symporter (NIS) Inhibition, Stoker and Laws Labs (AID 2283841)
# Method in brief: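 Test chemicals, six concentrations from 0.001 to 100uM in 0.5% DMSO, were co-incubated with carrier-free 125I (final 329pM) on hNIS-HEK293T-EPA monolayers in pH 7.4 HEPES-buffered HBSS. Plates stood 2 hours at room temperature, then were washed cold and counted.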
# [2] = CPHEA_Stoker_NIS_Cytotoxicity: Cytotoxicity Assessment for CPHEA's Radioactive Iodide Uptake (RAIU) Assay for Sodium/Iodide Symporter (NIS) Inhibition, Stoker and Laws Labs (AID 2283897);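 as to AC50: active means loss of ATP signal versus DMSO meaning cytotoxicity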
# Method in brief: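 Viability in hNIS-HEK293T-EPA cells is scored as a drop in luciferase-detected ATP following 2-hour room-temperature exposure (0.001–100uM; triplicate wells, three cell passages), with DMSO as negative control.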
# [3] = system: zebrafish Peroxisome Proliferator-activated Receptor gamma (PPARg), gene 557037; test: ATG_zfPPARg_XSP2: Attagene TRANS-FACTORIAL Multi-Species (XSP2) HepG2 Assay for zebrafish Peroxisome Proliferator-activated Receptor gamma (PPARg) (AID 2283833);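 also: actives increase reporter signal over DMSO so AC50 reflects activation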
# Method in brief: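 Multi-species TRANS format in HepG2, 24 h dosing; medium also contained 3 nM 6-alpha-fluorotestosterone and 1.5 nM norgestrel to stimulate androgen receptor. Zebrafish PPARg-GAL4 induced reporter mRNA was measured by RT-PCR/capillary electrophoresis.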
# [4] = system: turtle Thyroid Hormone Receptor, alpha (TRa), gene 101949057; test: ATG_trTRa_XSP2: Attagene TRANS-FACTORIAL Multi-Species (XSP1) HepG2 Assay for turtle Thyroid Hormone Receptor, alpha (TRa) (AID 2283834);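 also: hits raise reporter mRNA over the DMSO baseline so AC50 marks activators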
# Method in brief: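 Transfection of HepG2 with multiple reporter transcription units, then chemical dosing for 24 h. Total RNA was reverse-transcribed, reporter sequences PCR-amplified and FAM-labelled, then sized by capillary electrophoresis. DMSO served as baseline.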
# [5] = ATG_M_61_XSP2: Attagene TRANS-FACTORIAL Multi-Species (XSP2) HepG2 Assay for M61 Transcription Factor (Internal Marker) (AID 2283835; active = hit-call score of the fitted dose curve at least 0.9, where 1 is the maximum; inactive = score below 0.9;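 also: active means a rise in signal above the DMSO baseline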)
# Method in brief: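 HepG2 cells transiently transfected with multiple GAL4-UAS reporter units; reporter mRNA measured 24 h after dosing by RT-PCR, fluorescent labelling and capillary electrophoresis. Medium contained 3 nM 6-alpha-fluorotestosterone and 1.5 nM norgestrel; internal marker, DMSO baseline.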
# [6] = biological target: zebrafish Thyroid Hormone Receptor beta (TRb), thrb (gene 30607) (UniProt Q9PVE4); test: ATG_zfTRb_XSP2: Attagene TRANS-FACTORIAL Multi-Species (XSP1) HepG2 Assay for zebrafish Thyroid Hormone Receptor beta (TRb) (AID 2283836)
# zebrafish Thyroid Hormone Receptor beta (TRb), thrb (gene 30607), sequence (Q9PVE4 whole entry, looked up, the tested form may be a part): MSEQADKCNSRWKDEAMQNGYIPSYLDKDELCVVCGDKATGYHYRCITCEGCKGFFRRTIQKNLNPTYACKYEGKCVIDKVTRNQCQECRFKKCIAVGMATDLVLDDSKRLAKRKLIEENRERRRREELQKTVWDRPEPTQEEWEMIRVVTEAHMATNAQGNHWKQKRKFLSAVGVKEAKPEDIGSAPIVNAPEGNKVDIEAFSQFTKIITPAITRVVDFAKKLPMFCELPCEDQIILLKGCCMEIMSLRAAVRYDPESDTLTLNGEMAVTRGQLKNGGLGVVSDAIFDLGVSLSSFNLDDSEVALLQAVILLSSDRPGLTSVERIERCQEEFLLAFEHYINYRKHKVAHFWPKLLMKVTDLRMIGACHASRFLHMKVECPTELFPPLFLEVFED
# Method in brief: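 HepG2 cells transiently transfected with chimeric zebrafish TRb-GAL4 reporter units, dosed 24 h with 3 nM 6-alpha-fluorotestosterone and 1.5 nM norgestrel present. Reporter mRNA quantified by RT-PCR and capillary electrophoresis; gain fitted against DMSO.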
# [7] = ATG_XTT_Cytotoxicity_XSP2: Cytotoxicity Assessment in the Attagene TRANS-FACTORIAL Multi-Species (XSP2) HepG2 Assay (AID 2283837)
# Method in brief: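 HepG2 cells, transiently transfected with multiple reporter constructs, exposed to chemical for 24 h. Cell number assessed with XTT fluorescence read-out; loss of signal fitted relative to DMSO.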
# [8] = biological target: human Thyroid hormone Receptor alpha (TRa), THRA (gene 7067) (UniProt P10827); test: ATG_hTRa_XSP2: Attagene TRANS-FACTORIAL Multi-Species (XSP2) HepG2 Assay for human Thyroid hormone Receptor alpha (TRa) (AID 2283838)
# human Thyroid hormone Receptor alpha (TRa), THRA (gene 7067), sequence (P10827 whole entry, looked up, the tested form may be a part): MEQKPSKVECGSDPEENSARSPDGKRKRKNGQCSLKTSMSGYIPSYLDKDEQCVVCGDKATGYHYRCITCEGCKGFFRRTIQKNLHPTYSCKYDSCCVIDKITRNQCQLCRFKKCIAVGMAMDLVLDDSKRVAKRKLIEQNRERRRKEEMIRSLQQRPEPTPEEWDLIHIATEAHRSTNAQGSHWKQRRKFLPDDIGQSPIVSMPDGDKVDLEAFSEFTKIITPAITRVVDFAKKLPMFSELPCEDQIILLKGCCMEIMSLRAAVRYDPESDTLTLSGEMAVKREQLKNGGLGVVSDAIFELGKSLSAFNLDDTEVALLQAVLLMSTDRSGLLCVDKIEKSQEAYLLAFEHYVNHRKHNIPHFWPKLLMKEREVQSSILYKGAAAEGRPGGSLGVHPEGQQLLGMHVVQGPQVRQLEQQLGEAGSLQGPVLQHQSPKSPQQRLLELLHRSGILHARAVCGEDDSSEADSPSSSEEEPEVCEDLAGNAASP
# Method in brief: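 HepG2 cells were transiently transfected with GAL4-UAS reporter units for chimeric human TRa-Gal4 and dosed for 24 hours, with 3 nM 6-alpha-fluorotestosterone and 1.5 nM norgestrel present. Reporter mRNA was quantified by RT-PCR, FAM labelling and capillary electrophoresis, with gain of signal fitted versus DMSO.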
# [9] = biological target: frog Thyroid hormone Receptor alpha (TRa), thra-a (gene 397942) (UniProt P15204); test: ATG_frTRa_XSP2: Attagene TRANS-FACTORIAL Multi-Species (XSP2) HepG2 Assay for frog Thyroid hormone Receptor alpha (TRa) (AID 2283839);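 as to AC50: AC50 reflects induction of frog TRa-driven reporter mRNA above DMSO baseline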
# frog Thyroid hormone Receptor alpha (TRa), thra-a (gene 397942), sequence (P15204 whole entry, looked up, the tested form may be a part): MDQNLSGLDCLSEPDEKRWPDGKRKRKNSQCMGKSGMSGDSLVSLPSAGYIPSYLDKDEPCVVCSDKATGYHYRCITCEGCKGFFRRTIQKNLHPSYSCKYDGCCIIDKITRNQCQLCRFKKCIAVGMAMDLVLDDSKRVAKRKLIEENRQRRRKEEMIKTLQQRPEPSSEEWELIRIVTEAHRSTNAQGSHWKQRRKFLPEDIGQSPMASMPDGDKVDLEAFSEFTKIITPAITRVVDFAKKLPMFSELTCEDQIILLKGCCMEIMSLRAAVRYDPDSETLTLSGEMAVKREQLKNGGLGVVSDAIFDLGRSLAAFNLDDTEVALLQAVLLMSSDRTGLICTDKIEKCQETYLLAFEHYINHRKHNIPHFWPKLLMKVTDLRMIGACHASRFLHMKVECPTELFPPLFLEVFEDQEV
# Method in brief: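 Transfect HepG2 with multiple reporter units (GAL4-UAS), dose chemical, incubate 24 h. Isolate RNA, reverse-transcribe, PCR-amplify reporter, label with 6-FAM by primer extension, digest with HpaI, run capillary electrophoresis; induction scored against DMSO.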
# [10] = biological target: human Thyroid hormone Receptor beta (TRb), THRB (gene 7068) (UniProt P10828); test: ATG_hTRb_XSP2: Attagene TRANS-FACTORIAL Multi-Species (XSP2) HepG2 Assay for human Thyroid hormone Receptor beta (TRb) (AID 2283840);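 also: actives raise reporter mRNA so potency reflects agonist-like gain of signal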
# human Thyroid hormone Receptor beta (TRb), THRB (gene 7068), sequence (P10828 whole entry, looked up, the tested form may be a part): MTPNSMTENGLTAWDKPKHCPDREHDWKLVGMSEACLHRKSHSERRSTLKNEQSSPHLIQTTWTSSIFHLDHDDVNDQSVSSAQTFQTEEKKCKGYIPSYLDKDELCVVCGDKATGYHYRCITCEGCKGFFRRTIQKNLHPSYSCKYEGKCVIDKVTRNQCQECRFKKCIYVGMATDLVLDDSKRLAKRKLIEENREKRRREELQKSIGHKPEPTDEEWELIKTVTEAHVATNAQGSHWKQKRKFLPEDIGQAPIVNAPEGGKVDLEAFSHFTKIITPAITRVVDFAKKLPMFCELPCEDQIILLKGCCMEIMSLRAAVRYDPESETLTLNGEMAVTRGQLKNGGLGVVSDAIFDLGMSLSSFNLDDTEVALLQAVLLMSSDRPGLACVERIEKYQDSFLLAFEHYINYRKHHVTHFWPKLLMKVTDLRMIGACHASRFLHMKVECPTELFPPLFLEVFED
# Method in brief: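 Transient transfection of human HepG2 with multi-species NR-Gal4/GAL4-UAS reporter constructs; 24 h compound treatment; RNA isolation, reverse transcription, PCR and HpaI digest; capillary electrophoresis of labeled fragments; activity fitted upward versus DMSO.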
# [11] = CEETOX_H295R_11DCORT_noMTC: CeeTox H295R High-throughput Steroidogenesis Assay for 11-Deoxycortisol (11DCORT), maximum tolerated concentration (MTC) filtered results only (AID 2283911; active = hit-call score of the fitted dose curve at least 0.9, where 1 is the maximum; inactive = score below 0.9); conditions: actives raise or lower the signal
# Method in brief: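 Steroidogenesis was stimulated in H295R cells with 10 uM forskolin for 48 h before a 48 h chemical exposure. Secreted 11-deoxycortisol was measured by tandem mass spectrometry and fitted bidirectionally against DMSO controls.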
# [12] = CEETOX_H295R_OHPREG_noMTC: CeeTox H295R High-throughput Steroidogenesis Assay for OH-Pregnenolone (OHPREG), maximum tolerated concentration (MTC) filtered results only (AID 2283912; active = hit-call score of the fitted dose curve at least 0.9, where 1 is the maximum; inactive = score below 0.9); conditions: actives raise or lower the signal
# Method in brief: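 H295R cells prestimulated 48 h with 10 uM forskolin, then exposed 48 h to compound (0.1% DMSO). 17alpha-hydroxypregnenolone in medium measured by MTBE extraction and HPLC-MS/MS; bidirectional fit vs DMSO, concentrations not MTT/MTC-filtered.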
# [13] = CEETOX_H295R_OHPROG_noMTC: CeeTox H295R High-throughput Steroidogenesis Assay for OH-Progesterone (OHPROG), maximum tolerated concentration (MTC) filtered results only (AID 2283914; active = hit-call score of the fitted dose curve at least 0.9, where 1 is the maximum; inactive = score below 0.9); conditions: actives raise or lower the signal
# Method in brief: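 H295R cells prestimulated 48 h with 10 uM forskolin, then exposed 48 h to chemical (0.1% DMSO final). 17alpha-hydroxyprogesterone in medium quantified by HPLC-MS/MS after MTBE extraction; bidirectional fitting versus DMSO, concentrations not MTC-filtered.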
# [14] = CEETOX_H295R_CORTISOL_noMTC: CeeTox H295R High-throughput Steroidogenesis Assay for Cortisol, maximum tolerated concentration (MTC) filtered results only (AID 2283916; active = hit-call score of the fitted dose curve at least 0.9, where 1 is the maximum; inactive = score below 0.9); conditions: actives raise or lower the signal
# Method in brief: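 H295R human adrenal cells prestimulated 48 h with 10 uM forskolin, then exposed 48 h to chemical in 0.1% DMSO; cortisol in medium quantified by HPLC-MS/MS; bidirectional fit vs DMSO baseline, concentrations not MTT-filtered for MTC.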
# [15] = CEETOX_H295R_CORTIC_noMTC: CeeTox H295R High-throughput Steroidogenesis Assay for Corticosterone (CORTIC), maximum tolerated concentration (MTC) filtered results only (AID 2283917; active = hit-call score of the fitted dose curve at least 0.9, where 1 is the maximum; inactive = score below 0.9); conditions: actives raise or lower the signal
# Method in brief: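 H295R adrenal cells pre-stimulated 48 h with 10 uM forskolin, then exposed 48 h to chemical in 0.1% DMSO; corticosterone in medium quantified by HPLC-MS/MS, fitted bidirectionally versus DMSO without MTT-based concentration filtering.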
# [16] = CEETOX_H295R_DOC_noMTC: CeeTox H295R High-throughput Steroidogenesis Assay for DOC, maximum tolerated concentration (MTC) filtered results only (AID 2283918; active = hit-call score of the fitted dose curve at least 0.9, where 1 is the maximum; inactive = score below 0.9); conditions: actives raise or lower the signal
# Method in brief: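 H295R cells prestimulated 48 h with 10 uM forskolin, then exposed 48 h to chemical in 0.1% DMSO. 11-Deoxycorticosterone in medium measured by MTBE extraction and HPLC-MS/MS; bidirectional fit vs DMSO, no MTC filter.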
# [17] = CEETOX_H295R_ESTRADIOL_noMTC: CeeTox H295R High-throughput Steroidogenesis Assay for Estradiol, maximum tolerated concentration (MTC) filtered results only (AID 2283919; active = hit-call score of the fitted dose curve at least 0.9, where 1 is the maximum; inactive = score below 0.9); conditions: actives raise or lower the signal
# Method in brief: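 H295R human adrenal cells pre-stimulated 48 h with 10 uM forskolin, then exposed 48 h to chemical (0.1% DMSO final). Estradiol in medium measured by HPLC-MS/MS after MTBE extraction and dansyl derivatization; bidirectional fit versus DMSO, concentrations not MTT-filtered.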
# [18] = CEETOX_H295R_PROG_noMTC: CeeTox H295R High-throughput Steroidogenesis Assay for Progesterone (PROG), maximum tolerated concentration (MTC) filtered results only (AID 2283920; active = hit-call score of the fitted dose curve at least 0.9, where 1 is the maximum; inactive = score below 0.9); conditions: actives raise or lower the signal
# Method in brief: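 H295R cells, prestimulated 48 h with 10 uM forskolin, exposed 48 h to chemical in 0.1% DMSO. Medium progesterone quantified by MTBE extraction and HPLC-MS/MS; bidirectional fit versus DMSO, concentrations not MTT-filtered.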
# [19] = CEETOX_H295R_ESTRONE_noMTC: CeeTox H295R High-throughput Steroidogenesis Assay for Estrone, maximum tolerated concentration (MTC) filtered results only (AID 2283921; active = hit-call score of the fitted dose curve at least 0.9, where 1 is the maximum; inactive = score below 0.9); conditions: actives raise or lower the signal
# Method in brief: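 H295R cells prestimulated 48 h with 10 uM forskolin, then exposed 48 h to chemical in 0.1% DMSO; medium estrone measured by HPLC-MS/MS after MTBE extraction and dansyl derivatization, fitted bidirectionally versus DMSO without MTT-based MTC filtering.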
structure (smiles),measurement,setting,value
CCCCCCCCOC(=O)c1cc(O)c(O)c(O)c1,outcome,[1],inactive
same,outcome,[2],inactive
O=c1c(-c2ccc(O)cc2)coc2cc(O)cc(O)c12,outcome,[3],inactive
same,outcome,[4],inactive
same,outcome,[5],inactive
same,outcome,[6],inactive
same,outcome,[7],inactive
same,outcome,[8],inactive
same,outcome,[9],inactive
same,outcome,[10],inactive
CC1(C)NC(=O)N(c2ccc([N+](=O)[O-])c(C(F)(F)F)c2)C1=O,outcome,[4],inactive
same,outcome,[6],inactive
same,outcome,[7],inactive
same,outcome,[8],inactive
same,AC50,[9],66.4 µM (active)
same,outcome,[9],inactive
same,AC50,[10],148 µM (active)
same,outcome,[10],inactive
CC(C)(O)c1ccc(CNC(=O)c2cccnc2Oc2ccc3nonc3c2)cc1,outcome,[2],inactive
same,outcome,[11],inactive
same,outcome,[12],inactive
same,outcome,[13],inactive
same,AC50,[14],61.8 µM (active)
same,outcome,[15],inactive
same,AC50,[16],0.0934 µM (active)
same,AC50,[17],0.0671 µM (active)
same,outcome,[18],inactive
same,AC50,[19],0.0407 µM (active)
NC(=O)c1nc(-c2cccc(-c3cc(F)ccc3OCC(F)(F)C(F)(F)F)c2)n[nH]1,AC50,[1],50 µM (active)
C[C@]12CC[C@@H]3c4ccc(O)cc4CC[C@H]3[C@@H]1CCC2=O,outcome,[5],inactive
same,outcome,[9],inactive
NCc1cccc(C2CCN(C(=O)c3ccc(C#Cc4ccccc4F)o3)CC2)c1,outcome,[1],inactive
same,AC50,[2],16.3 µM (active)
CCN(Cc1cccnc1)C(=O)c1cccc(Cl)c1[C@]1(C)C(=O)N(Cc2ccc(OC)cc2OC)c2ccc(Cl)cc21,outcome,[2],inactive
CCCCOC(=O)CC(CC(=O)OCCCC)(OC(C)=O)C(=O)OCCCC,outcome,[2],inactive
OC12N=C(c3ccccc3)SC1Cc1cc(Cl)ccc12 (centres undefined),outcome,[1],inactive
same,outcome,[2],inactive
CC(C)(C)c1csc(-c2cc3cc(OCc4ccccc4CC(=O)O)ccc3o2)n1,AC50,[1],50 µM (active)
same,AC50,[2],9.92 µM (active)
Cc1oc2c(NC(=O)c3c(Cl)cccc3Cl)cccc2c1C(C)(C)O,outcome,[2],inactive
CC/C(=C(/CC)c1ccc(O)cc1)c1ccc(O)cc1,outcome,[4],inactive
same,outcome,[5],inactive
same,outcome,[6],inactive
same,outcome,[1],inactive
same,AC50,[2],9.92 µM (active)
same,AC50,[11],45 µM (active)
same,AC50,[14],34.8 µM (active)
same,AC50,[15],35.4 µM (active)
same,AC50,[16],84.6 µM (active)
same,outcome,[18],inactive
CCCCCCCCCCCC[N+](C)(C)C,outcome,[1],inactive
same,outcome,[2],inactive
COc1cc(C(=O)NC2CCN(C)CC2)ccc1Nc1ncc2c(n1)N(C1CCCC1)CC(F)(F)C(=O)N2C,outcome,[1],inactive
same,outcome,[2],inactive
CN1C(=O)N(c2ccccc2Br)Cc2cnc(Nc3ccc4c(c3)OCC(CO)O4)nc21 (centres undefined),outcome,[1],inactive
same,outcome,[2],inactive
CC(C)(C)c1cc(/C=C2\SC(N)=NC2=O)cc(C(C)(C)C)c1O,outcome,[1],inactive
same,AC50,[2],4.96 µM (active)
CCCCCc1ccc(N)cc1,outcome,[2],inactive
same,outcome,[12],inactive
same,AC50,[13],12.4 µM (active)
same,outcome,[17],inactive
same,AC50,[18],13.9 µM (active)
same,outcome,[19],inactive
